# Results from the supplement of paper PMC12282887.
# ± gives the standard deviation of the averaged measurements.
# Tests used:
# Experiment in all cases: promoter activity interaction Z-score (Lux/OD deviation from empty-vector control); higher = stronger promoter induction by the compound
# [1] = system: E. coli BW25113 acrABp lux reporter
# Method in brief: (§1)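 Every compound was given at four 1:2 dilutions, in biological duplicates, to E. coli BW25113 carrying low-copy luxCDABE promoter reporters in wild-type or single-gene deletion backgrounds. Growth in 40 µl LB Lennox in 384-well plates at 37°C was followed by OD600 and luminescence readings every 30 min for 12 h, integrated over 0–8 h for wild type and 1–9 h for deletion strains, with wells below 10% of the median growth value excluded. Scores are Z-transformed residuals of growth-normalised luminescence fitted against a control.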
# [2] = system: E. coli BW25113 marRABp lux reporter
# Method in brief: as §1
# [3] = system: E. coli BW25113 micFp lux reporter
# Method in brief: as §1
# [4] = system: E. coli BW25113 ompFp lux reporter
# Method in brief: as §1
# [5] = system: E. coli BW25113 robp lux reporter
# Method in brief: as §1
# [6] = system: E. coli BW25113 soxSp lux reporter
# Method in brief: as §1
# [7] = system: E. coli BW25113 tolCp lux reporter
# Method in brief: as §1
# [8] = 0.25 µg/ml, genetic background: wild type
# [9] = 0.25 µg/ml, genetic background: ΔmarA
# [10] = 0.25 µg/ml, genetic background: Δrob
# [11] = 0.25 µg/ml, genetic background: ΔsoxS
# [12] = 0.5 µg/ml, genetic background: wild type
# [13] = 0.5 µg/ml, genetic background: ΔmarA
# [14] = 0.5 µg/ml, genetic background: Δrob
# [15] = 0.5 µg/ml, genetic background: ΔsoxS
# [16] = 1 µg/ml, genetic background: wild type
# [17] = 1 µg/ml, genetic background: ΔmarA
# [18] = 1 µg/ml, genetic background: Δrob
# [19] = 1 µg/ml, genetic background: ΔsoxS
# [20] = 2 µg/ml, genetic background: wild type
# [21] = 2 µg/ml, genetic background: ΔmarA
# [22] = 2 µg/ml, genetic background: Δrob
# [23] = 2 µg/ml, genetic background: ΔsoxS
compound,measurement,setting,value
CC1(C)S[C@@H]2[C@H](NC(=O)[C@H](N)c3ccc(O)cc3)C(=O)N2[C@H]1C(=O)O [Amoxicillin],promoter activity interaction Z-score,[1]; [8],-0.14 ± 0.051
same,promoter activity interaction Z-score,[1]; [9],-0.253 ± 0.59
same,promoter activity interaction Z-score,[1]; [10],-0.295 ± 0.22
same,promoter activity interaction Z-score,[1]; [11],-0.0223 ± 0.27
same,promoter activity interaction Z-score,[1]; [12],0.0232 ± 0.18
same,promoter activity interaction Z-score,[1]; [13],0.274 ± 0.094
same,promoter activity interaction Z-score,[1]; [14],-0.216 ± 0.0076
same,promoter activity interaction Z-score,[1]; [15],-0.454 ± 0.18
same,promoter activity interaction Z-score,[1]; [16],0.074 ± 0.092
same,promoter activity interaction Z-score,[1]; [17],-0.334 ± 1.8
same,promoter activity interaction Z-score,[1]; [18],-0.382 ± 0.033
same,promoter activity interaction Z-score,[1]; [19],-0.0766 ± 0.0011
same,promoter activity interaction Z-score,[1]; [20],2.15
same,promoter activity interaction Z-score,[1]; [21],0.388
same,promoter activity interaction Z-score,[1]; [22],0.134
same,promoter activity interaction Z-score,[2]; [8],-0.00562 ± 0.025
same,promoter activity interaction Z-score,[2]; [9],-0.347 ± 0.22
same,promoter activity interaction Z-score,[2]; [10],-0.215 ± 0.082
same,promoter activity interaction Z-score,[2]; [11],-0.207 ± 0.2
same,promoter activity interaction Z-score,[2]; [12],-0.157 ± 0.027
same,promoter activity interaction Z-score,[2]; [13],-0.297 ± 0.22
same,promoter activity interaction Z-score,[2]; [14],-0.322 ± 0.047
same,promoter activity interaction Z-score,[2]; [15],-0.372 ± 0.14
same,promoter activity interaction Z-score,[2]; [16],-0.138 ± 0.097
same,promoter activity interaction Z-score,[2]; [17],-0.483 ± 0.18
same,promoter activity interaction Z-score,[2]; [18],-0.211 ± 0.031
same,promoter activity interaction Z-score,[2]; [19],-0.251 ± 0.091
same,promoter activity interaction Z-score,[2]; [20],2.97
same,promoter activity interaction Z-score,[2]; [21],2.07
same,promoter activity interaction Z-score,[2]; [22],3.21
same,promoter activity interaction Z-score,[2]; [23],1.67
same,promoter activity interaction Z-score,[3]; [8],0.256 ± 0.44
same,promoter activity interaction Z-score,[3]; [9],-0.0861 ± 0.065
same,promoter activity interaction Z-score,[3]; [10],0.0252 ± 0.083
same,promoter activity interaction Z-score,[3]; [11],-0.211 ± 0.11
same,promoter activity interaction Z-score,[3]; [12],0.278 ± 0.29
same,promoter activity interaction Z-score,[3]; [13],-0.0538 ± 0.13
same,promoter activity interaction Z-score,[3]; [14],0.0683 ± 0.17
same,promoter activity interaction Z-score,[3]; [15],-0.261 ± 0.46
same,promoter activity interaction Z-score,[3]; [16],0.0789 ± 0.095
same,promoter activity interaction Z-score,[3]; [17],-0.0503 ± 0.00046
same,promoter activity interaction Z-score,[3]; [18],0.0923 ± 0.071
same,promoter activity interaction Z-score,[3]; [19],-0.05 ± 0.078
same,promoter activity interaction Z-score,[3]; [20],1.75 ± 2.8
same,promoter activity interaction Z-score,[3]; [21],-0.285 ± 0.003
same,promoter activity interaction Z-score,[3]; [22],-0.0252 ± 0.1
same,promoter activity interaction Z-score,[3]; [23],-0.185 ± 0.25
same,promoter activity interaction Z-score,[4]; [8],0.146 ± 0.14
same,promoter activity interaction Z-score,[4]; [9],-0.696 ± 0.38
same,promoter activity interaction Z-score,[4]; [10],-0.183 ± 0.067
same,promoter activity interaction Z-score,[4]; [11],-0.811 ± 0.064
same,promoter activity interaction Z-score,[4]; [12],0.133 ± 0.13
same,promoter activity interaction Z-score,[4]; [13],-0.265 ± 0.34
same,promoter activity interaction Z-score,[4]; [14],-0.637 ± 0.024
same,promoter activity interaction Z-score,[4]; [15],-0.837 ± 0.48
same,promoter activity interaction Z-score,[4]; [16],-0.523 ± 0.21
same,promoter activity interaction Z-score,[4]; [17],-0.753 ± 0.13
same,promoter activity interaction Z-score,[4]; [18],-0.725 ± 0.24
same,promoter activity interaction Z-score,[4]; [19],-0.869 ± 0.041
same,promoter activity interaction Z-score,[4]; [21],-1.92
same,promoter activity interaction Z-score,[5]; [8],0.459 ± 0.29
same,promoter activity interaction Z-score,[5]; [9],-0.028 ± 0.04
same,promoter activity interaction Z-score,[5]; [10],-0.226 ± 0.034
same,promoter activity interaction Z-score,[5]; [11],-0.349 ± 0.75
same,promoter activity interaction Z-score,[5]; [12],0.699 ± 0.03
same,promoter activity interaction Z-score,[5]; [13],-0.354 ± 0.23
same,promoter activity interaction Z-score,[5]; [14],0.168 ± 0.52
same,promoter activity interaction Z-score,[5]; [15],-0.698 ± 0.12
same,promoter activity interaction Z-score,[5]; [16],-0.0437 ± 0.14
same,promoter activity interaction Z-score,[5]; [17],-0.0839 ± 0.86
same,promoter activity interaction Z-score,[5]; [18],0.396 ± 1.2
same,promoter activity interaction Z-score,[5]; [19],-1.05 ± 0.49
same,promoter activity interaction Z-score,[5]; [20],-1.64
same,promoter activity interaction Z-score,[5]; [21],0.17
same,promoter activity interaction Z-score,[6]; [8],0.174 ± 0.46
same,promoter activity interaction Z-score,[6]; [9],-0.165 ± 0.13
same,promoter activity interaction Z-score,[6]; [10],0.236 ± 0.24
same,promoter activity interaction Z-score,[6]; [11],-0.199 ± 0.15
same,promoter activity interaction Z-score,[6]; [12],0.319 ± 0.15
same,promoter activity interaction Z-score,[6]; [13],-0.00956 ± 0.1
same,promoter activity interaction Z-score,[6]; [14],0.0715 ± 0.076
same,promoter activity interaction Z-score,[6]; [15],-0.424 ± 0.15
same,promoter activity interaction Z-score,[6]; [16],0.0777 ± 0.017
same,promoter activity interaction Z-score,[6]; [17],-0.259 ± 0.12
same,promoter activity interaction Z-score,[6]; [18],0.156 ± 0.14
same,promoter activity interaction Z-score,[6]; [19],-0.361 ± 0.23
same,promoter activity interaction Z-score,[6]; [20],0.325 ± 0.57
same,promoter activity interaction Z-score,[6]; [21],-0.389 ± 0.55
same,promoter activity interaction Z-score,[6]; [22],0.0112 ± 0.1
same,promoter activity interaction Z-score,[6]; [23],0.999 ± 0.21
same,promoter activity interaction Z-score,[7]; [8],0.312 ± 0.33
same,promoter activity interaction Z-score,[7]; [9],-0.1 ± 0.033
same,promoter activity interaction Z-score,[7]; [10],0.375 ± 1
same,promoter activity interaction Z-score,[7]; [11],-0.105 ± 0.3
same,promoter activity interaction Z-score,[7]; [12],0.531 ± 0.051
same,promoter activity interaction Z-score,[7]; [13],0.00734 ± 0.28
same,promoter activity interaction Z-score,[7]; [14],0.919 ± 0.041
same,promoter activity interaction Z-score,[7]; [15],-0.655 ± 0.93
same,promoter activity interaction Z-score,[7]; [16],0.148 ± 0.45
same,promoter activity interaction Z-score,[7]; [17],-0.404 ± 0.22
same,promoter activity interaction Z-score,[7]; [18],0.949 ± 0.14
same,promoter activity interaction Z-score,[7]; [19],-0.0133 ± 0.46
same,promoter activity interaction Z-score,[7]; [20],0.917 ± 0.13
same,promoter activity interaction Z-score,[7]; [21],-0.67 ± 0.039
same,promoter activity interaction Z-score,[7]; [22],0.283 ± 0.8
same,promoter activity interaction Z-score,[7]; [23],-0.752 ± 0.58
